The list is not random: actives were taken first. Their share in the collection is about 8%.
SW480 rerep: induces DNA re-replication in SW480 colon adenocarcinoma cells; SW480 DNA re-replication, Hoechst DNA content imaging, 48 h; Potency, µM (doses to about 46.1 µM), for the others: at the highest dose re-replication activation, hits mostly activators; 340,000 compounds, 1.8% hits; further: % of control where 0% means no effect; nearly all actives have a fitted effect of over 55% in size
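Image-based DNA-content assay: after two days of treatment, nuclei were labelled with the DNA dye Hoechst and imaged, and hits were compounds raising the count of nuclei showing high fluorescence intensity.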
MCF10A rerep: inducers of DNA re-replication in MCF 10A breast cells | MCF 10A DNA re-replication, Hoechst nuclear intensity, 48 h | AID 624296 | 350,000 compounds, 2.9% hits | Potency, µM (top dose mostly 46.1 µM), inactives show top-dose activity, positive = re-replication, most hits filed as activators; further: % of control where 0% means no effect; nearly all actives have a fitted effect of over 50% in size
HT1080 IDH1KD tx: HT-1080 IDH1 knockdown cell toxicity (counter line) | HT-1080 IDH1 knockdown viability, ATP luminescence, 48 h | 360,000 compounds, 2% hits | Potency, µM (top dose mostly 46.1 µM), inactives show at the top dose activity, negative = toxicity, usual class: cytotoxic;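 further: 0% = DMSO wells and -100% = cell-free medium wells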
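CellTiter-Glo luminescence after 48 h compound exposure at 37 degrees C of IDH1-knockdown HT-1080 cells in 5% FBS RPMI. %Activity scaled between DMSO wells and cell-free media wells, with curves fitted and assigned curve classes.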
KB-V1 cytotox: kills drug-selected multidrug resistant KB-V1 cells | KB-V1 MDR cells viability, CellTiter-Glo, 72 h | Potency, µM (doses to about 46.1 µM), usual class: cytotoxic | 400,000 compounds, 3.4% hits; further: on the % scale 0 is the no-effect control and ±100 the full control effect; nearly all actives have a fitted effect of over 60% in size
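Compound-treated KB-V1 multidrug-resistant cells, 72 h, 37 degrees C; viability by CellTiter-Glo. Fitted qHTS curves give the values.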
HT1080-NT tox: kills 2HG-producing HT-1080-NT fibrosarcoma cells; HT-1080-NT fibrosarcoma viability, CellTiter-Glo ATP luminescence, 48 h; Potency, µM (highest dose often 46.1 µM), inactives show at the highest dose activity, negative = less viability, usual class: cytotoxic; 360,000 compounds, 1.6% hits; AID 686970;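 further: NT is the 2HG producing partner of a matched IDH1 knockdown line; 0% = DMSO-treated cells and -100% = media-only wells without cells; nearly all actives have a fitted effect of over 55% in size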
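Viability of the 2HG-overproducing fibrosarcoma line after 48 hours of compound exposure at 37 degrees C was determined by luminescence with CellTiter-Glo, and concentration-effect curves were then fitted and categorized.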
KB-3-1 tox: KB-3-1 parental cell cytotoxicity; KB-3-1 viability, CellTiter-Glo ATP luminescence, 72 h; 400,000 compounds, 1.4% hits; Potency, µM (top dose mostly 46.1 µM), hits mostly cytotoxic; further: on the % scale 0 is the no-effect control and ±100 the full control effect; nearly all actives have a fitted effect of over 60% in size
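KB-3-1 parental drug-naive adenocarcinoma cells in DMEM/10% FBS, incubated 72 h at 37 C with pin-transferred compounds across a concentration series. Viability by CellTiter-Glo luminescence; concentration-response curves fitted after normalization.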
An asterisk follows results filed as active; i = inactive; ? = inconclusive; . = not tested or not shown; [ ] = another dose, or the depositor's remark. The call rests on the fitted dose curve; in most records, active means well fitted curve in the direction sought with a large enough effect; inconclusive means small, poorly fitted or top-dose-only effect, or another doubt; inactive means no such curve, though single readings can be large; an effect the other way counts as inactive or inconclusive. Potency means the concentration at half of the fitted maximal effect.

SMILES | SW480 rerep | MCF10A rerep | HT1080 IDH1KD tx | KB-V1 cytotox | HT1080-NT tox | KB-3-1 tox
Cc1cc(NC2CCCCC2)nc(NCc2ccccc2)n1 | 15µM* | ? | ? | i | ? | ?
CCc1ccc(Cn2nnc3c(=O)[nH]c(C4CCCN(C(=O)c5cccc(Cl)c5)C4)nc32)cc1 (stereo not drawn) | . | . | . | i | . | i
Cc1ccc(C)c(N2CCN(C(=O)Nc3ccc4c(c3)N(C)C(=O)CS4)CC2)c1 | 2% | 3% | ? | i | -23% | i
CC(=O)c1ccc(N2CCN(Cc3nc(Cc4ccccc4)no3)CC2)cc1 | -6% | 14% | 2% | i | -17% | i
CC1CCCC(NC(=O)C2N(CCCN3CCCC3)C(=O)C3C(C(=O)Nc4ccc(Cl)cc4)C4C=CC32O4)C1C (stereo not drawn) | ? | -21% | ? | i | -7% | i
COc1ccc(CN2CCN(C(=O)c3cccs3)CC2)cc1 | ? | 11% | -1% | 21µM* | -4% | i
O=C(C1CC1)N1c2ccccc2Sc2ccccc21 | ? | ? | 18µM* | ? | ? | 21µM*
C#CCN(Cc1ccco1)C(=O)c1ccc(OC2CCN(Cc3ccccn3)CC2)cc1 | 6% | ? | -1% | 16µM* | -1% | i
CCN1C(=O)c2cccc3c(S(=O)(=O)N4CCNCC4)ccc1c23 | 6.5µM* | ? | -7% | i | -11% | i
COc1ccc2nc(N3CCCCC3)c(C#N)cc2c1 | ? | 16µM* | -1% | ? | -14% | i
CN(C(=O)COC(=O)c1ccc(Cl)c(S(=O)(=O)N2CCCCC2)c1)C1(C#N)CCCCC1 | -10% | 0% | -3% | i | 2% | i
O=C(CCCCCNC(=O)c1ccccc1)N/N=C/c1ccco1 | -3% | 1% | 7% | i | 1% | i
CCOc1ccc(CNC(=O)C2Cc3cc(S(=O)(=O)N4CCCCCC4)ccc3N2C(C)=O)cc1 (stereo not drawn) | . | . | . | i | . | i
Cc1c(CCC(=O)NCCCn2ccnc2)c(=O)oc2c(C)c3oc4c(c3cc12)CCCC4 | -3% | 14% | -17% | i | -21% | 23µM*
CN1CCN(c2ccc(Cl)cc2NC(=O)c2cccc(S(=O)(=O)N(C)C)c2)CC1 | -1% | 7% | 14%[9.24 µM] | i | ? | i
CC(=O)Nc1ccc(NC(=O)C2CCN(S(=O)(=O)c3ccc4c(c3)OCCO4)CC2)cc1 | -6% | 13% | -1% | i | -10% | i
Cc1ccc2c(c1)c1c3n2CC(=C2C(=O)OC(C)(C)OC2=O)NC3CCC1 (stereo not drawn) | 1% | 5% | -26% | 21µM* | ? | i
C(=C\c1ccnc2ccccc12)/c1ccc(-[n+]2cc[n+](-c3ccc(/C=C/c4ccnc5ccccc45)cc3)cc2)cc1 | . | . | . | i | . | i
CC1=C(C(=O)N(C(C)C)C(C)C)CC(CC(=O)NCCc2ccccn2)C(=O)N1CCCN1CCCC1=O (stereo not drawn) | . | . | 12% | ? | 14% | i
COc1ccc2cnnc(SCC(=O)Nc3ccc(C(C)=O)cc3)c2c1OC | -6% | -9% | 0% | 5.2µM* | 1% | i
COc1cc(OC)cc(-c2nnc(NC(=O)CCS(=O)(=O)c3ccccc3)o2)c1 | ? | ? | -7% | i | -6% | i
O=C(N/N=C\c1ccc([N+](=O)[O-])o1)C1COc2ccccc2O1 (stereo not drawn) | ? | ? | 21µM* | i | ? | ?
CCOC(=O)C1=C(C)Nc2ncnn2C1/C=C/c1ccccc1 (stereo not drawn) | ? | 63% | ? | 10µM* | ? | ?
CSc1nnc(NC(=O)c2nc(S(=O)(=O)Cc3ccccc3)ncc2Cl)s1 | ? | ? | 23µM* | ? | 21µM* | 18µM*
COC(=O)c1ccc(Cn2c(C)c(C(=O)NCc3ccc(C#N)cc3)sc2=O)o1 | . | . | ? | 23µM* | -11% | i
SMILES | SW480 rerep | MCF10A rerep | HT1080 IDH1KD tx | KB-V1 cytotox | HT1080-NT tox | KB-3-1 tox
COc1cc([C@@H]2C[C@H]3CN(c4ccccc4)C(=O)[C@]34CCCN24)cc(OC)c1OC | -3% | 18µM* | -16% | i | 9% | ?
Cc1cc(C)c2nc(N(CCCN(C)C)C(=O)c3ccc4c(c3)OCCO4)sc2c1 | ? | 18µM* | ? | 26µM* | 12µM* | ?
O=c1cc(O)c2c(=O)n(-c3ccccc3)c3c(c2o1)CCCCC3 | -12% | ? | 0% | 16µM* | -2% | i
O=C(CSc1cccc2cccnc12)N/N=C/c1ccncc1 | 1.8µM* | -5% | -5% | i | -5% | i
COc1ccc(CNCC(=O)Nc2ccccc2-n2cccc2)cc1 | 21µM* | ? | ? | ? | ? | ?
CSCCC(c1nc2ccccc2[nH]1)n1c(-c2cc(C(F)(F)F)cc(C(F)(F)F)c2)nc2ccccc21 (stereo not drawn) | . | . | 21µM* | ? | 33µM* | i
CCCc1cc(NCc2ccccn2)n2nc(C)c(-c3ccccc3)c2n1 | 3.3µM* | ? | ? | i | -25% | ?
Cc1cccc(Nc2cc(C)nc3nc(Cc4ccc(Cl)cc4)nn23)c1 | . | . | . | i | . | i
Cc1cc(C)c2nc(NC(=O)c3ccc(S(=O)(=O)N4CCC(C)CC4)cc3)sc2c1 | . | . | . | i | . | i
CCc1ccccc1OCC(=O)N(CC)CC(=O)NCc1ccc(F)cc1 | -1% | ? | -1% | i | -4% | i
N#Cc1c[nH]n2c(NC3CCCCC3)c(-c3ccc(F)cc3)nc12 | . | . | . | i | . | i
CS(=O)(=O)c1ccc2nc(NC(=O)C3CC(=O)N(c4ccccc4)C3)sc2c1 (stereo not drawn) | -1% | -4% | 6% | i | 2% | i
CCc1ccc(CNC(=O)CCCN2C(=O)c3cccnc3Oc3ccc(Cl)cc32)cc1 | . | . | . | i | . | i
S=C(NCc1ccc(Cl)cc1)NCc1ccccn1 | -6% | -10% | 3% | i | 6% | i
Cn1c(SCC(=O)N2CCCc3ccccc32)nnc1-c1cccs1 | -2% | 0% | 4% | i | 0% | i
CCc1ccc(C2C(C#N)=C(N)C(C#N)(C#N)C3=CCC(C(C)(C)C)CC32)cc1 (stereo not drawn) | 8.2µM* | 15µM* | -25% | ? | -12% | ?
O=C(CSc1cccc2cccnc12)N1CCCC1 | ? | 12µM* | 1% | i | 7.3µM* | 7.3µM*
COc1cc(C#N)ccc1OCC(=O)Nc1cccc(S(=O)(=O)N2CCCC2)c1 | -5% | 6% | 0% | 16µM* | -10% | i
CCC(C)c1ccccc1NC(=O)COC(=O)c1ccc(N2CCCC2)c([N+](=O)[O-])c1 (stereo not drawn) | -4% | 5% | -2% | i | 1% | 0.0023µM*
